The results in this text go back to PubChem BioAssay (NCI).

Compounds without any hit were thinned out: in the full panel of roughly 79,000, 15% have a hit. A number with no mark means an inactive call. Activity calls are given as the source filed them. Rule as the data show it: active = growth inhibition above about 70%; inactive = the rest.

Test [1] can be described thus: NCI Yeast Anticancer Drug Screen. Data for the rad50 strain (AID 155).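 Also: 0% = growth of vehicle-only cultures of the same strain.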 The note with it: S. cerevisiae rad50 strain growth inhibition, hits give high values; at 50.0 µM unless noted. The gist of the method: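 DNA repair mutant yeast, compound exposure, growth read-out; inhibition is taken relative to vehicle.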
Test [2] is described as follows: NCI Yeast Anticancer Drug Screen. Data for the mec2-1 strain (AID 157). The following applies: S. cerevisiae mec2-1 strain, hits give high values; at 50.0 µM unless noted. The gist of the method:
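Mutant yeast (mec2-1) grown with compound; growth inhibition relative to vehicle control reported.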

The nature of test [3]: NCI Yeast Anticancer Drug Screen. Data for the sgs1 mgt1 strain (AID 161).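 Also: 0% = growth of cultures given vehicle only.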 The note with it: S. cerevisiae sgs1 mgt1 strain, hits give high values; at 50.0 µM unless noted. The gist of the method: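 Growth of a repair-deficient yeast mutant was monitored after compound treatment and expressed as inhibition relative to vehicle-treated cultures.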
Test [4] can be described thus: NCI Yeast Anticancer Drug Screen. Data for the cln2 rad14 strain (AID 165).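 Also: 0% = growth equal to vehicle treated cultures.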 The note with it: S. cerevisiae cln2 rad14 strain, hits give high values; at 50.0 µM unless noted. The method, boiled down:
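Readout is yeast growth inhibition versus vehicle-treated controls, using a strain with cln2 and rad14 alterations exposed to compound.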

A short description of test [5]: NCI Yeast Anticancer Drug Screen. Data for the bub3 strain (AID 167). The following applies: S. cerevisiae bub3 mutant strain, hits give high values; at 50.0 µM unless noted. The gist of the method: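 In this screen, a yeast mutant lacking normal mitotic checkpoint function is challenged with compound. Relative growth versus vehicle gives the inhibition value.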
Test [6] is described as follows: NCI Yeast Anticancer Drug Screen. Data for the mlh1 rad18 strain (AID 175). The note with it: S. cerevisiae mlh1 rad18 strain growth inhibition, hits give high values; at 50.0 µM unless noted. The gist of the method: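 Genetically defined yeast (DNA repair-deficient) exposed to compounds; growth inhibition determined relative to vehicle.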

As to `CCCCOC(=O)NC(Nc1ccc(S(N)(=O)=O)cc1)(C(F)(F)F)C(F)(F)F`, the growth inhibition in test [1] was 5.95%; in test [2], 7.9%; in test [3], 2.95%; in test [4], -1.4%; in test [5], 12.1%; in test [6] it was 18.3%.

For the molecule `CCC(=O)COc1ccc(NC(NC(=O)C(C(F)(F)F)C(F)(F)F)(C(F)(F)F)C(F)(F)F)cc1`, the growth inhibition in test [1] was 16.2%; in test [2], -24.8%; in test [3], 6.5%; in test [4], 29.2%; in test [5] it was -3.3%; in test [6] it was -16%.

`COc1ccc(OC)c(NC(=O)CCCC(=O)C(C#N)c2ccc(CC#N)cc2)c1` (stereo not given): the growth inhibition in test [1] was -15.8%; in test [2], -17.6%; in test [3], -34.5%; in test [4], -40.8%; in test [5], 3.1%; in test [6], -25.6%.

In the case of `CCOC(=O)CON=c1c2ccccc2ccc2ccccc12`, the growth inhibition in test [1] was 4.05%; in test [2], -5.85%; in test [3] it was -22.5%; in test [4], 3.4%; in test [5], -10.2%; in test [6], -2.45%.

On to `CCCCSCC(N)CO` (stereo not given), for which the growth inhibition was 9.05% in test [1]; 5.2% in test [2]; 10.7% in test [3]; -34.2% in test [4]; 0.55% in test [5]; 1.75% in test [6].

Turning to `O=C1NCCN1/N=C/c1ccc([N+](=O)[O-])o1`, the growth inhibition in test [1] was 26.4%; in test [2] it was 9.35%; in test [3] it was 37.5%; in test [4], -29.9%; in test [5] it was 14.4%; in test [6], 25.9%.

`N#CCCC1(CCC#N)CCCC(CCC#N)(CCC#N)C1=O`: the growth inhibition in test [1] was 2%; in test [2], 7.6%; in test [3] it was 2.15%; in test [4], -51.5%; in test [5] it was 16.8%; in test [6], 11.2%.

Turning to `O=CNc1cccnc1C1OCCO1`, the growth inhibition in test [1] was 4.85%; in test [2] it was 5.85%; in test [3] it was 2%; in test [4], -13.3%; in test [5], -4.75%; in test [6] it was 7.65%.

As to `CC(=O)OCC(O)CS(=O)c1ccc(C)cc1` (stereo not given), the growth inhibition in test [1] was -6.25%; in test [2], 2%; in test [3], 0.4%; in test [4] it was -30.6%; in test [5] it was -16.1%; in test [6], 4.2%.

As for `COC(=O)/C([O-])=C(\C(=O)OC)[n+]1cc(Br)cc2ccccc21`, the growth inhibition in test [1] is 4.15%; in test [2] it was 1.85%; in test [3], 31.6%; in test [4], -9.5%; in test [5] it was 56.8%; in test [6], -7.4%.

Turning to `C#CCOc1ccc(C)cc1`, the growth inhibition in test [1] was -0.55%; in test [2], 5.35%; in test [3], -7.05%; in test [4] it was 9.25%; in test [5] it was 2.55%; in test [6], -10.1%.

On to `CCCCC(CC)C(O)P(=O)(O)O` (stereo not given), for which the growth inhibition was -9.2% in test [1]; -15.1% in test [2]; -9.75% in test [3]; -14.3% in test [4]; 2.8% in test [5]; 0.45% in test [6].

As for `Cc1ccc2ccccc2c1CN(C)C`, the growth inhibition is 4.7% in test [1]; -1.05% in test [2]; -8.6% in test [3]; -61% in test [4]; -3.45% in test [5]; -12.7% in test [6].

On to `NNC(=O)C(c1ccccc1)c1ccccc1`, for which the growth inhibition is 6.4% in test [1]; -8.95% in test [2]; -18.8% in test [3]; 3% in test [4]; -28.9% in test [5]; -0.25% in test [6].

As to `CC(=O)c1ccc(O)c(/C=C2\CCOC2=O)c1`, the growth inhibition in test [1] was 8.2%; in test [2], 8.4%; in test [3], -9%; in test [4] it was -3.45%; in test [5], 9.55%; in test [6], 7.7%.

As for `CC(=O)OC(C)(C)C#CC(C)(C)OC(C)=O`, the growth inhibition is -9.95% in test [1]; -24.4% in test [2]; -15.4% in test [3]; 3% in test [4]; -11.7% in test [5]; -19.3% in test [6].

In the case of `CCCCCCCCC(O)C#CC(O)CCCCCCCC` (stereo not given), the growth inhibition in test [1] is -18%; in test [2] it was -20.9%; in test [3] it was -5.6%; in test [4] it was -12.9%; in test [5], -12.6%; in test [6] it was -8.85%.

In the case of `COc1cc2c3c([nH]c2c(OC)c1OC)CCN(Cc1ccccc1)C3`, the growth inhibition in test [1] is -27.7%; in test [2], -15.1%; in test [3], -10.2%; in test [4] it was 6.1%; in test [5], -0.7%; in test [6], 10.8%.

`COc1ccc(CC(C)NN)cc1` (stereo not given): the growth inhibition in test [1] is 93% (active); in test [2], 56.7%; in test [3] it was 50.2%; in test [4], 95.7% (active); in test [5], 99.2% (active); in test [6], 98.5% (active).

With `CC(C)(C)C(C)(C)SSC(C)(C)C(C)(C)C`, the growth inhibition in test [1] was 6.05%; in test [2], 12.4%; in test [3] it was 18.8%; in test [4], 7.4%; in test [5], 15.7%; in test [6] it was 25.5%.
